An excerpt weighted towards active compounds, which were near 3% of everything screened.
Tau fluor counter: counter-screen for tau fibril formation inhibitors. tau K18 P301L Alexa594 fluorescence, heparin fibrillization. AID 1463. Potency, µM (doses to about 57.7 µM), without a hit: top-dose activity change, negative = decrease. hit rate 0.93% among 280,000; note: potency is the fitted concentration of half-maximal effect; nearly all actives have a fitted effect of over 55% in size
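Human tau K18 P301L (15 uM unlabeled, 0.24 uM Alexa 594-labeled) in 100 mM sodium acetate pH 7 with 20 uM heparin, 6 hr at 37 C. ThT 30 uM added, 1 hr ambient; Alexa 594 FP and total fluorescence read at 555/632 nm.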
Coupling enz: coupling enzyme interference in Giardia aldolase counter-screen; coupling enzyme system counterscreen, AmpLite Red fluorescence; activity change, negative = inhibition, % at 58.2 µM, hits read low; hit rate 0.67% among 290,000; AID 2472; in the data active = activity change below about -30%
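First, compound is pin-transferred into glyceraldehyde-3-phosphate coupling-enzyme reagent at 57.5 uM final and held 10 min at RT. Next, substrate, coupling system and AmpLite Red are added. After 20 min RT, fluorescence (525/598 nm) is read.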
KDM4E inh: JMJD2E (human) inhibition; JMJD2E catalytic domain, FDH-coupled NADH fluorescence (FDH is formaldehyde dehydrogenase); B2RXH2; AID 2147; Potency, µM (highest dose often 57.1 µM), for inactives: top-dose activity change, negative = inhibition, hits mostly inhibitors; hit rate 1.6% among 230,000; active = well fitted inhibition curve with a large enough effect, not every such curve was filed as active; inconclusive = small, poorly fitted or top-dose-only effect, or another doubt; inactive = no such curve, though single readings can be large or run the other way;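 note: potency is the fitted concentration of half-maximal effect; 0% = wells with enzyme and -100% = buffer wells without enzyme; nearly all actives have a fitted effect of over 50% in size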
Target sequence (B2RXH2 1-337 limits assumed): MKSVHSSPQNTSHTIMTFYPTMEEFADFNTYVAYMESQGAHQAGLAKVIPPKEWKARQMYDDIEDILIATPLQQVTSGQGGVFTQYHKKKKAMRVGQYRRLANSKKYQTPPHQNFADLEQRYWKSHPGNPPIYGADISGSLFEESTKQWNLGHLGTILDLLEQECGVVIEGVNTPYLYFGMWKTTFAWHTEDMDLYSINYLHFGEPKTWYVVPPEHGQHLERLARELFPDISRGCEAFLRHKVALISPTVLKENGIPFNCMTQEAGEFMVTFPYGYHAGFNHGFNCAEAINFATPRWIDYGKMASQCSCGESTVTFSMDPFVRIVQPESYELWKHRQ
Tau FP inhib: tau fibrillization inhibition (FP). P10636. hit rate 0.39% among 280,000. Potency, µM (series often up to 57.7 µM), without a hit: at the top dose activity, negative = inhibition, most hits filed as inhibitors. K18 P301L tau heparin fibrillization, Alexa594 FP, 6 h; note: potency is the fitted concentration of half-maximal effect; nearly all actives have a fitted effect of over 55% in size
Target sequence (P10636 561-689 P618L limits assumed): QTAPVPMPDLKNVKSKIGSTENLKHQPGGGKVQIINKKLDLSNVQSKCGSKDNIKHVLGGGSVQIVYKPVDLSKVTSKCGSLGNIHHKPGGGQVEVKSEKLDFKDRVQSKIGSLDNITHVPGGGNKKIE
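Steps: dispense K18 P301L tau (15 uM plus 0.24 uM Alexa 594 tracer, final) in pH 7 sodium acetate; add compound; add heparin (20 uM final); incubate 6 hr, 37 C; add ThT (30 uM final); after 1 hr ambient, read FP.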
Tau fibril ThT: inhibitors of human tau fibril formation, thioflavin T binding; P10636; recombinant tau K18 P301L (four-repeat tau fragment), heparin-induced fibrillization, ThT fluorescence; Potency, µM (doses to about 57.4 µM), for inactives: at the top dose activity, negative = inhibition, most hits filed as inhibitors; hit rate 2.1% among 270,000; note: potency is the fitted concentration of half-maximal effect; nearly all actives have a fitted effect of over 55% in size
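In this qHTS, human K18 P301L tau is incubated with compound and heparin for 6 hr at 37 C, and Thioflavin T fluorescence then reports fibril load.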
The depositor's hits bear a star; i = inactive; ? = inconclusive; · = not tested or not shown; [ ] = remark or other dose. Unless noted, calls come from the whole dose curve; as a rule, active = well fitted curve in the direction sought with a large enough effect; inconclusive = small, poorly fitted or top-dose-only effect, or another doubt; inactive = no such curve, though single readings can be large; an effect the other way counts as inactive or inconclusive. Unless noted, % is set by controls: 0 for no effect and ±100 for the full control effect.

SMILES	Tau fluor counter	Coupling enz	KDM4E inh	Tau FP inhib	Tau fibril ThT
CC(C)c1ccc(NS(=O)(=O)c2ccc3[nH]cc(C(=O)NCC4CCCO4)c(=O)c3c2)cc1 (stereo unspecified)	?	·	·	15.8µM*	-8.0%
O=Cc1c(-c2ccccc2)nc2ccccn12	-3.5%	0.1	3.7%	0.4%	1.3%
CCN(CC)S(=O)(=O)c1cccc(NC(=O)CC2CCCC2)c1	·	-0.6	·	·	·
CC[C@H](C)[C@H](NC(=O)[C@H](CC(C)C)NC(=O)[C@H](CO)NC(=O)[C@H](CCC(=O)O)NC(=O)[C@H](CC(C)C)NC(=O)[C@H](Cc1ccc(O)cc1)NC(=O)[C@H](CCCCN)NC(=O)[C@H](CCCCN)NC(=O)[C@H](C)NC(=O)[C@H](CO)NC(=O)[C@H](CC(C)C)NC(=O)[C@H](CCC(N)=O)NC(=O)CNC(=O)[C@H](CC(C)C)NC(=O)[C@H](CC(C)C)NC(=O)[C@H](CCCNC(=N)N)NC(=O)[C@H](CO)NC(=O)[C@H](Cc1ccccc1)NC(=O)[C@H](CC(=O)O)NC(=O)[C@H](CO)NC(=O)[C@@H](NC(=O)[C@H](Cc1ccccc1)NC(=O)[C@@H](NC(=O)CNC(=O)[C@H](CC(=O)O)NC(=O)[C@H](C)NC(=O)[C@@H](N)Cc1cnc[nH]1)C(C)C)[C@@H](C)O)C(N)=O	·	-2.7	·	·	·
Cc1cc(/C=C2\SC(=S)NC2=O)c(C)n1-c1ccc(O)cc1	22.4µM*[quencher]	4.3	?	10.8%	7.94µM*
CC1=C(n2nnc([N+](=O)[O-])n2)C(c2cccnc2)C(C#N)=C(N)O1 (stereo unspecified)	-12.0%	-67.5*	?	-18.0%	?
O=C1c2ccccc2-c2onc3c(N4CCN(CCO)CC4)cc(N4CCN(C(=O)c5ccco5)CC4)c1c23	·	-23.4	·	·	·
COc1ccc(-c2nc3c(c4c2CC(C)OC4)CN(CCC(C)C)CC3)cc1 (stereo unspecified)	-8.2%[11.6 µM]	-0.3	·	0.7%[11.6 µM]	-10.0%[11.5 µM]
COc1ccc(-c2[nH]c(-c3ccccc3)nc2SCC(=O)Nc2ccc3c(c2)OCO3)cc1	12.6µM*[quencher]	·	·	4.8%	?
O=C(CCc1ccccc1)Nc1ncn[nH]1	1.9%	3.2	7.7%	3.0%	-1.7%
CN(C(=O)c1ccco1)c1nc(-c2ccccc2)cs1	·	-2.9	·	·	·
COc1cc(O)cc(OC)c1OC	-24.6%	-32.5*	-24.1%	?	?
COc1cc(OC)c(C2CC(=O)N3CN(C)CSC3=C2C#N)cc1OC (stereo unspecified)	-17.0%	-10.0	-8.8%	?	?
COc1cc(NC(=O)C2CCCN(S(=O)(=O)c3cn(C)cn3)C2)cc(OC)c1 (stereo unspecified)	7.3%	·	·	10.4%	2.2%
O=C(N=Nc1c(O)[nH]c2ccccc12)c1cccs1	-26.4%	-1.2	-0.3%	-14.2%	10µM*
O=C(/C=C\Nc1ccc2c(c1)OCO2)c1ccc(Cl)s1	-17.0%	1.6	-11.7%	-4.0%	2.82µM*
Cc1cc(O)c(C(C[N+](=O)[O-])c2ccc(Cl)cc2Cl)c(=O)o1 (stereo unspecified)	-21.6%	9.3	7.1%	?	28.2µM*
CC1=C(C#N)C(=O)N(C2CCS(=O)(=O)C2)C(=O)/C1=C\c1ccc(C)o1 (stereo unspecified)	?	-22.1	?	?	22.4µM*
C=CCC1C=CC(Oc2ccc(F)cc2C)C(CO)O1 (stereo unspecified)	-0.5%[11.6 µM]	-1.5	·	4.0%[11.6 µM]	-3.1%[11.5 µM]
O/N=C1\CCCc2oc3c(c21)CCCC3	0.8%	-30.9*	-1.4%	-3.8%	-1.5%
CCc1nc(-c2ccccc2)c2ccccn12	-23.0%	-43.2*	?	5.8%	?
CC(/C=C1\SC(=S)N(CC(=O)O)C1=O)=C\c1ccccc1	-23.0%	24.2	-1.3%	-7.8%	7.94µM*
COc1ccc(CNC(=O)C(C#N)c2nc3ccccc3nc2N2CCN(C)CC2)cc1 (stereo unspecified)	-29.6%	2.2	0.5%	-1.2%	15.8µM*
O=C(N/N=C/c1ccc(-c2ccc(S(=O)(=O)Nc3ncccn3)cc2)o1)c1cc2ccccc2cc1O	?	7.2	?	?	14.1µM*
Cn1nc(C(C)(C)C)cc1NC(=O)Nc1cc(Cl)cc(Cl)c1	7.08µM*[quencher]	1.3	-3.9%	25.1µM*	-9.2%
SMILES	Tau fluor counter	Coupling enz	KDM4E inh	Tau FP inhib	Tau fibril ThT
COc1cc(OC)cc(C(=O)NCc2ccc3c(c2)CCN3C(=O)c2ccccc2)c1	-7.1%	·	·	2.5%	0.0%
O=C(O)CN1C(=O)/C(=C/c2ccc(N3CCCCC3)o2)SC1=S	-2.7%	-14.3	31.6µM*	?	15.8µM*
CCN(CC)c1ccc(NC(=S)Nc2ccc(F)cc2)cc1	?	-24.7	8.91µM*	?	12.6µM*
Cc1cc(C)c2nc(N3CCCN(C(=O)c4ccco4)CC3)c(C#N)cc2c1	-7.5%	-38.8*	?	-5.1%	?
Cc1ccc(N2NC(=O)/C(=C/c3ccc(-c4ccc(Cl)c(C(=O)O)c4)o3)C2=O)cc1	?	0.3	-1.3%	-1.0%	?
COc1ccc2c(c1)OCc1c-2oc2cc(OC)ccc12	?	-1.1	i	?	8.91µM*
O=C(NCc1ccccn1)C1(C(F)(F)F)C/C(=C\Cc2ccccc2)CCCO1 (stereo unspecified)	·	2.8	·	·	·
Cc1[nH]n(-c2ccccc2)c(=S)c1C=Nc1ccc([N+](=O)[O-])cc1	-19.0%	-5.4	6.31µM*	?	25.1µM*
O=C1CC(c2ccc(O)c(O)c2)Oc2c1ccc(O)c2O (stereo unspecified)	?	-10.4	6.31µM*	?	15.8µM*
CN1CCN(c2ccc(NC(=O)c3sc4ccccc4c3Cl)cc2)CC1	?	2.0	?	4.0%	5.01µM*
COc1ccc(C(=O)c2c(C(F)(F)F)oc3c2C(=O)c2ccccc2C3=O)cc1OC	-1.4%	-54.6*	0.1%	8.1%	9.7%
Cc1ccc(CN(C(=O)COc2ccc(C(C)(C)C)cc2)C2CCS(=O)(=O)C2)o1 (stereo unspecified)	-8.6%	·	·	-3.0%	-1.9%
Cc1ccc(NS(=O)(=O)c2ccc3nc(-c4ccccc4)[nH]c3c2)cc1Cl	?	·	·	10µM*	?
Cc1ccc(NC(=O)c2cccc3c(=O)c4c([nH]c23)CCCC4)c(C)c1	-12.3%	·	·	-5.9%	?
CCC(C)NC(=O)CCCc1nnc2n(CC(C)C)c(=O)c3sccc3n12 (stereo unspecified)	-0.5%	·	·	-3.7%	1.3%
Cc1ccc(C2CC(=O)Oc3c(C(C)C)ccc(C)c32)cc1 (stereo unspecified)	-21.1%[81.3 µM]	3.5	·	7.1%[81.3 µM]	-17.5%[81.4 µM]
Cc1ccc(N(CC(O)COCc2ccco2)S(=O)(=O)c2ccc(C)cc2)cc1 (stereo unspecified)	-23.3%	4.2	-7.7%	?	31.6µM*
COC(=O)c1ccccc1NC(=O)CN1CCN(c2ccccn2)CC1	-3.5%	-5.0	0.4%	-10.0%	-1.7%
CCC(=O)NC1=C(Nc2ccc(N)cc2)C(=O)c2ccccc2C1=O	·	-28.3	·	·	·
O=C1NN(c2ccc(Cl)cc2)C(=O)/C1=C\c1ccc(-c2cccc(C(=O)O)c2)o1	10µM*[quencher]	7.1	-29.9%	?	7.94µM*
CCn1c2ccccc2c2cc(NC(C)=O)ccc21	-21.8%	-2.8	-8.6%	4.2%	-8.0%
COc1cc(OC)c(NC(=O)CC(c2cccs2)N2Cc3ccccc3C2=O)cc1Cl (stereo unspecified)	?	·	·	2.7%	-16.2%
CC(/C=C1\SC(=O)N(CC(=O)Nc2ccc(O)cc2)C1=O)=C\c1ccccc1	-5.3%	0.9	6.5%	-8.2%	5.8%
CCOC(=O)c1cc(C)n(CC2CCC(C(=O)Nc3cccc(C)c3)CC2)c1C (stereo unspecified)	-7.8%	·	·	3.1%	-4.9%
O=c1[nH][nH]cc1C=Nc1ccccc1O	0.1%	1.7	25.1µM*	3.1%	-11.8%
S=C(c1ccc2c(c1)OCO2)N1CCCCCC1	-14.6%	4.0	0.4%	-8.3%	?
